About 83,000 compounds went through this panel and 20% of them were active in at least one assay; those are over-represented in the sample as a whole.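 Compound tested at a single concentration for 48 hours in 96-well plates; a percent growth value below 10 was scored as active.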 Values without a mark were called inactive. Activity calls are given as the source filed them.
Key:
Assay in all cases: NCI-60 one-dose screen, 48 h (100 = growth as untreated, 0 = no growth, -100 = all killed)
Conditions in all cases: 10 µM
[1] = system: NCI-H23 lung
[2] = system: NCI-H226 lung
[3] = system: NCI-H322M lung
[4] = system: HOP-62 NSCLC
[5] = system: NCI-H460 lung
[6] = system: HOP-92 NSCLC
[7] = system: NCI-H522 lung
[8] = system: A549/ATCC NSCLC
[9] = system: 786-0 renal
[10] = system: COLO 205 colon
[11] = system: DU-145 prostate
[12] = system: K-562 leukemia
[13] = system: MALME-3M melanoma
[14] = system: MDA-MB-231 breast
[15] = system: RXF 393 renal
[16] = system: SF-268 CNS
[17] = system: SF-295 CNS
[18] = system: SF-539 CNS
[19] = system: UACC-257 melanoma
[20] = system: M14 melanoma

Structure (SMILES) | growth [1] | growth [2] | growth [3] | growth [4] | growth [5] | growth [6] | growth [7] | growth [8] | growth [9] | growth [10] | growth [11] [%] | growth [12] | growth [13] | growth [14] | growth [15] | growth [16] [%] | growth [17] | growth [18] | growth [19] | growth [20]
O=c1cc(-c2ccccc2)oc2cc(OCCCNCc3ccccc3)cc(O)c12 | -91% (active) | 46.4% | 31% | 21.3% | -53.4% (active) | -9.75% (active) | -62.6% (active) | 26.2% | -48% (active) | -88% (active) | 13.2 | -20.1% (active) | -94.3% (active) | -43.1% (active) | -56.7% (active) | 25.2 | -81.8% (active) | -97.3% (active) | -69.7% (active) | -76% (active)
C=C(c1ccc(OC)c(N)c1)c1cc(C)nc2ccccc12 | 12.3% | 22.8% | 37.8% | 30.9% | -4.48% (active) | 53.8% | -29.4% (active) | 19.9% | 22.6% | -79.8% (active) | 14.9 | 11.3% | 49.9% | 10.5% | 51.4% | 24.3 | 6.83% (active) | -34.2% (active) | 63.3% | 16%
CS(=O)(=O)Nc1ccc(-c2ccc3c(c2)ncn3-c2ccc(NC(=O)Nc3ccc(Br)cc3)cc2)cc1 | 3.9% (active) | 9.71% (active) | 15.3% | -3.22% (active) | 2.98% (active) | 26.8% | -23.4% (active) | 12.1% | -13.6% (active) | -27.9% (active) | 29.8 | 4.89% (active) | -20.2% (active) | 13.6% | -16.8% (active) | 26.4 | -38.3% (active) | -34.5% (active) | -16.9% (active) | 4.32% (active)
COc1ccc2[nH]c(=O)c(CSc3cccc(N)c3)cc2c1 | 79.2% | 74.5% | 74.6% | 61.5% | 20.7% | 76.5% | 62.6% | 46.4% | 55% | 2.77% (active) | 59.4 | 15.6% | 97.1% | 72.7% | 84.8% | 58 | 31.2% | 71.3% | 62.3% | 24%
N#Cc1c(NC(=O)c2ccc(C(F)(F)F)cc2)sc2c1CCC(O)=C2 | 23.9% | 46.9% | 46.1% | 26.3% | 14.6% | 38.7% | 1.61% (active) | 34.7% | 53.3% | 60.9% | 38.5 | 8.86% (active) | 23.2% | 13.5% | 14.6% | 43.3 | 17.5% | 3.2% (active) | 36% | 13%
N#Cc1c(-c2ccc(F)cc2)nc(SCc2ccc([N+](=O)[O-])cc2)nc1N1CCOCC1 | 74.8% | 23.8% | 82.7% | 34.7% | 77.4% | 36.7% | 41.3% | 63.4% | 30.2% | 90.9% | 73.3 | 76.9% | 42.8% | 47.1% | 9.79% (active) | 49.3 | 41.5% | 26.2% | 54.2% | 87.7%
CO[C@H]1CSS[C@@H]1Cn1nc(-c2ccc(Oc3ccccc3)cc2)c2c(N)ncnc21 | 40.4% | 16.6% | 53.4% | 41.3% | 21.1% | 20.5% | -13% (active) | 22.1% | 45% | 36.1% | 38.3 | 7.28% (active) | -38.2% (active) | 9.69% (active) | 18.6% | 32.4 | 35.4% | 36.1% | -3.47% (active) | -93% (active)
O=C(O)CCCCCCCCCCN1C(=O)/C(=C/c2cnc(-c3ccc(Cl)cc3)s2)SC1=S | 11.8% | 34.8% | 5.41% (active) | 36.3% | 4.44% (active) | -40.9% (active) | -16% (active) | -19.6% (active) | 28.1% | 139% | 13.2 | 22.1% | 80.6% | 48.9% | 77.4% | 49.4 | 8.83% (active) | 36.4% | 87.6% | 16.5%
COc1ccc([C@H]2C(C(=O)c3ccc(Cl)cc3)C3(N[C@@H]2c2ccccc2)C(=O)Nc2ccc(Cl)cc23)cc1 (stereo not given in full) | -56.2% (active) | -56.4% (active) | 20% | -57.2% (active) | -11.7% (active) | -26.7% (active) | -1.74% (active) | 18.2% | -12% (active) | -89.5% (active) | 14.6 | 3.72% (active) | -10.6% (active) | -68.3% (active) | -64.3% (active) | 20.2 | -63.2% (active) | -46.1% (active) | 9.2% (active) | 11%
COC[C@@H](CC(C)C)N=C1NC(=O)/C(=C/c2ccc3ncsc3c2)N1 | -10.5% (active) | -1.9% (active) | 15.8% | 3.81% (active) | 7.24% (active) | 3.44% (active) | -3.68% (active) | 13.5% | 23.5% | -11.8% (active) | 15.7 | 11.8% | 8.01% (active) | 9.26% (active) | -36.9% (active) | 16 | 23.2% | -20.5% (active) | 16.2% | 42.3%
Cc1ccc(CSc2nc(-c3ccc(F)cc3)c(C#N)c(=O)[nH]2)cc1 | 103% | 99.1% | 98.6% | 102% | 109% | 96.7% | 87.1% | 89.8% | 100% | 131% | 101 | 91.1% | 117% | 104% | 95.1% | 101 | 95.6% | 101% | 102% | 116%
COc1ccc([C@H]2C(C(=O)c3ccc(Cl)cc3)C3(N[C@@H]2c2ccccc2)C(=O)Nc2ccc(Br)cc23)cc1 (stereo not given in full) | -47.4% (active) | -42.5% (active) | 21.6% | -8.82% (active) | -44.4% (active) | -20.6% (active) | 6.07% (active) | 17.3% | -17.5% (active) | -92% (active) | 17 | 5.88% (active) | -7.99% (active) | -58.3% (active) | -72.9% (active) | 18.9 | -60.2% (active) | -21.5% (active) | 17% | 16.1%
COC[C@@H](CC(C)C)N=C1N/C(=C\c2ccc3ncsc3c2)C(=O)N1C | -17.7% (active) | 11.4% | 9.12% (active) | -9.28% (active) | 21.2% | 19.1% | -29.6% (active) | 15.9% | 14.9% | -28.4% (active) | 20.9 | 17.7% | 7.51% (active) | 0.748% (active) | -19.2% (active) | 19.1 | 23.2% | -15.6% (active) | 6.69% (active) | 38.1%
COc1cc2c(cc1OC)CN(CCCCOc1cc(O)c3c(=O)cc(-c4ccccc4)oc3c1)CC2 | 67.2% | 63.5% | 92.5% | 80.7% | 49.6% | 64.2% | 58.4% | 67.7% | 23.9% | -43.8% (active) | 80.3 | -6.81% (active) | -68.6% (active) | 38.5% | 29.8% | 65.9 | 26.2% | 48.7% | 5.33% (active) | -21% (active)
O=C1Nc2cc(-c3ccc(NC(=O)c4cccs4)cc3)ccc2/C1=C/c1ccc[nH]1 | 66.4% | 40.4% | 99.3% | 98.3% | 83% | 104% | 79.4% | 81.7% | 98.5% | 99.7% | 32.7 | 80.8% | 78.2% | 61% | 73.9% | 73.5 | 55.1% | 83.9% | 75.2% | 88.9%
CC(=O)Nc1ccc(-n2cnc3cc(-c4ccc(NS(C)(=O)=O)cc4)ccc32)cc1 | 61% | -68.4% (active) | 59.1% | 75.4% | 33.4% | 39.7% | 46.9% | 57% | 52.3% | 63.9% | 58.2 | 24% | 75.6% | 49.4% | 92.5% | 47.3 | 51% | 65.3% | 64.4% | 61.9%

Source: PubChem BioAssay (NCI)
